Data from publication PMC9911399, “Two distinct binding modes provide the RNA-binding protein RbFox with extraordinary sequence specificity”.
Numbering of substitutions follows the chain as printed; changes in the protein carry UniProt numbers. Over roughly 16,000 sequences, “ka relative to ugcaugu” has its median near 0.0091; the highest 2% begin near 0.032. The entries come from a sample that favours the highest values as a whole.

T1: RBFOX1 RRM (Homo sapiens, UniProt Q9NWB1 109-208)
T1 sequence: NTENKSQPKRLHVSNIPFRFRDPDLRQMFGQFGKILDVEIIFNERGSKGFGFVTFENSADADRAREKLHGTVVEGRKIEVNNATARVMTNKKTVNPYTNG

B1: AACAGAA (DNA:RNA)
RNA: GGGAGACCGGAAUUCAGAUUGUCCAACAGAAUUAAAUCCCGUCGUAGCCACCA
DNA 1: CAATCTGAATTCCGGTCTCCC
DNA 2: TGGTGGCTACGACGGGATT
B2: AAACGGU (DNA:RNA)
RNA: B1 RNA with C27A, A28C, A30G, A31U
DNA 1: CAATCTGAATTCCGGTCTCCC
DNA 2: TGGTGGCTACGACGGGATT
B3: AGGAGGC (DNA:RNA)
RNA: B1 RNA with A26G, C27G, A30G, A31C
DNA 1: CAATCTGAATTCCGGTCTCCC
DNA 2: TGGTGGCTACGACGGGATT
B4: GUAUUGC (DNA:RNA)
RNA: GGGAGACCGGAAUUCAGAUUGUCCGUAUUGCUUAAAUCCCGUCGUAGCCACCA
DNA 1: CAATCTGAATTCCGGTCTCCC
DNA 2: TGGTGGCTACGACGGGATT
B5: CUGAUGA (DNA:RNA)
RNA: B4 RNA with G25C, A27G, U28A, C31A
DNA 1: CAATCTGAATTCCGGTCTCCC
DNA 2: TGGTGGCTACGACGGGATT
B6: GGAAUGC (DNA:RNA)
RNA: B4 RNA with U26G, U28A
DNA 1: CAATCTGAATTCCGGTCTCCC
DNA 2: TGGTGGCTACGACGGGATT
B7: GUAAUGC (DNA:RNA)
RNA: B4 RNA with U28A
DNA 1: CAATCTGAATTCCGGTCTCCC
DNA 2: TGGTGGCTACGACGGGATT
B8: AGGCUUG (DNA:RNA)
RNA: B1 RNA with A26G, C27G, A28C, G29U, A30U, A31G
DNA 1: CAATCTGAATTCCGGTCTCCC
DNA 2: TGGTGGCTACGACGGGATT
B9: UGAUGAA (DNA:RNA)
RNA: B1 RNA with A25U, A26G, C27A, A28U
DNA 1: CAATCTGAATTCCGGTCTCCC
DNA 2: TGGTGGCTACGACGGGATT
B10: CCGUUGC (DNA:RNA)
RNA: B4 RNA with G25C, U26C, A27G
DNA 1: CAATCTGAATTCCGGTCTCCC
DNA 2: TGGTGGCTACGACGGGATT
B11: GGAUUGC (DNA:RNA)
RNA: B4 RNA with U26G
DNA 1: CAATCTGAATTCCGGTCTCCC
DNA 2: TGGTGGCTACGACGGGATT
B12: UGAAUGA (DNA:RNA)
RNA: B4 RNA with G25U, U26G, U28A, C31A
DNA 1: CAATCTGAATTCCGGTCTCCC
DNA 2: TGGTGGCTACGACGGGATT
B13: GAAAUGC (DNA:RNA)
RNA: B4 RNA with U26A, U28A
DNA 1: CAATCTGAATTCCGGTCTCCC
DNA 2: TGGTGGCTACGACGGGATT
B14: ACCAGGC (DNA:RNA)
RNA: B1 RNA with A26C, A30G, A31C
DNA 1: CAATCTGAATTCCGGTCTCCC
DNA 2: TGGTGGCTACGACGGGATT
B15: CCAAGUA (DNA:RNA)
RNA: B1 RNA with A25C, A26C, C27A, A30U
DNA 1: CAATCTGAATTCCGGTCTCCC
DNA 2: TGGTGGCTACGACGGGATT
B16: UGACUAA (DNA:RNA)
RNA: B1 RNA with A25U, A26G, C27A, A28C, G29U
DNA 1: CAATCTGAATTCCGGTCTCCC
DNA 2: TGGTGGCTACGACGGGATT
B17: AGAUAAC (DNA:RNA)
RNA: B4 RNA with G25A, U26G, U29A, G30A
DNA 1: CAATCTGAATTCCGGTCTCCC
DNA 2: TGGTGGCTACGACGGGATT
B18: CCAGGCC (DNA:RNA)
RNA: B4 RNA with G25C, U26C, U28G, U29G, G30C
DNA 1: CAATCTGAATTCCGGTCTCCC
DNA 2: TGGTGGCTACGACGGGATT
B19: CUGUCUG (DNA:RNA)
RNA: B4 RNA with G25C, A27G, U29C, G30U, C31G
DNA 1: CAATCTGAATTCCGGTCTCCC
DNA 2: TGGTGGCTACGACGGGATT
B20: GGAUACC (DNA:RNA)
RNA: B4 RNA with U26G, U29A, G30C
DNA 1: CAATCTGAATTCCGGTCTCCC
DNA 2: TGGTGGCTACGACGGGATT
B21: CCCCGGC (DNA:RNA)
RNA: B1 RNA with A25C, A26C, A28C, A30G, A31C
DNA 1: CAATCTGAATTCCGGTCTCCC
DNA 2: TGGTGGCTACGACGGGATT
B22: GGCUUGC (DNA:RNA)
RNA: B4 RNA with U26G, A27C
DNA 1: CAATCTGAATTCCGGTCTCCC
DNA 2: TGGTGGCTACGACGGGATT
B23: GGAUGCU (DNA:RNA)
RNA: B4 RNA with U26G, U29G, G30C, C31U
DNA 1: CAATCTGAATTCCGGTCTCCC
DNA 2: TGGTGGCTACGACGGGATT
B24: CACCGGC (DNA:RNA)
RNA: B1 RNA with A25C, A28C, A30G, A31C
DNA 1: CAATCTGAATTCCGGTCTCCC
DNA 2: TGGTGGCTACGACGGGATT
B25: GUCUUGC (DNA:RNA)
RNA: B4 RNA with A27C
DNA 1: CAATCTGAATTCCGGTCTCCC
DNA 2: TGGTGGCTACGACGGGATT
B26: CGGAUGC (DNA:RNA)
RNA: B4 RNA with G25C, U26G, A27G, U28A
DNA 1: CAATCTGAATTCCGGTCTCCC
DNA 2: TGGTGGCTACGACGGGATT
B27: GGGAUGC (DNA:RNA)
RNA: B4 RNA with U26G, A27G, U28A
DNA 1: CAATCTGAATTCCGGTCTCCC
DNA 2: TGGTGGCTACGACGGGATT
B28: UAAAUGC (DNA:RNA)
RNA: B4 RNA with G25U, U26A, U28A
DNA 1: CAATCTGAATTCCGGTCTCCC
DNA 2: TGGTGGCTACGACGGGATT
B29: UGAAUUG (DNA:RNA)
RNA: B4 RNA with G25U, U26G, U28A, G30U, C31G
DNA 1: CAATCTGAATTCCGGTCTCCC
DNA 2: TGGTGGCTACGACGGGATT
B30: CGGCUUG (DNA:RNA)
RNA: B4 RNA with G25C, U26G, A27G, U28C, G30U, C31G
DNA 1: CAATCTGAATTCCGGTCTCCC
DNA 2: TGGTGGCTACGACGGGATT
B31: UGAAUGC (DNA:RNA)
RNA: B4 RNA with G25U, U26G, U28A
DNA 1: CAATCTGAATTCCGGTCTCCC
DNA 2: TGGTGGCTACGACGGGATT
B32: GUCCGGC (DNA:RNA)
RNA: B4 RNA with A27C, U28C, U29G
DNA 1: CAATCTGAATTCCGGTCTCCC
DNA 2: TGGTGGCTACGACGGGATT

These binders were tested against T1, RBFOX1 RRM (assay: EMSA; HiTS-Eq, 1 nM pool, 10 min; buffer printed only for the single-RNA assays: 10 mM Tris pH 7.5, 150 mM NaCl, 3.4 mM EDTA, 0.001% NP-40, 30 C). Conditions: tags: His6 N-terminal (pET28a); label: 5' 32P.
Method in brief: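 These values rest on relative association constants, computed from read-count changes of each RNA species versus the control reaction and normalised to the cognate motif. Reads came from free RNA recovered by 8% native PAGE after purified RbFox RRM (wild type or mutant) at increasing concentrations was equilibrated for 10 min in 50 µL with 1 nM of a 5′-radiolabelled pool with 7 randomized nucleotides and DNA-annealed flanks.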
In the case of B1, the binding signal is reported as 0.00258 KA relative to UGCAUGU.
For B2, the binding signal was 0.0059 KA relative to UGCAUGU.
For B3, the binding signal was 0.0129 KA relative to UGCAUGU.
With B4 the binding signal was 0.0151 KA relative to UGCAUGU.
With B5 the binding signal was 0.0162 KA relative to UGCAUGU.
B6 was tested, and the binding signal was 0.0946 KA relative to UGCAUGU.
In the case of B7, the binding signal is reported as 0.0131 KA relative to UGCAUGU.
In the case of B8, the binding signal is reported as 0.0346 KA relative to UGCAUGU.
With B9 the binding signal was 0.0191 KA relative to UGCAUGU.
With B10 the binding signal was 0.0124 KA relative to UGCAUGU.
For B11, the binding signal was 0.0376 KA relative to UGCAUGU.
B12 was tested, and the binding signal was 0.0319 KA relative to UGCAUGU.
With B13 the binding signal was 0.0136 KA relative to UGCAUGU.
For B14, the binding signal was 0.00626 KA relative to UGCAUGU.
With B15 the binding signal was 0.00123 KA relative to UGCAUGU.
With B16 the binding signal was 0.00904 KA relative to UGCAUGU.
B17 was tested, and the binding signal was 0.00125 KA relative to UGCAUGU.
In the case of B18, the binding signal is reported as 0.0113 KA relative to UGCAUGU.
B19 was tested, and the binding signal was 0.0306 KA relative to UGCAUGU.
B20 was tested, and the binding signal was 0.00541 KA relative to UGCAUGU.
In the case of B21, the binding signal is reported as 0.00228 KA relative to UGCAUGU.
With B22 the binding signal was 0.0328 KA relative to UGCAUGU.
In the case of B23, the binding signal is reported as 0.0261 KA relative to UGCAUGU.
In the case of B24, the binding signal is reported as 0.00645 KA relative to UGCAUGU.
B25 was tested, and the binding signal was 0.0291 KA relative to UGCAUGU.
In the case of B26, the binding signal is reported as 0.0275 KA relative to UGCAUGU.
B27 was tested, and the binding signal was 0.0515 KA relative to UGCAUGU.
For B28, the binding signal was 0.00992 KA relative to UGCAUGU.
B29 was tested, and the binding signal was 0.0261 KA relative to UGCAUGU.
For B30, the binding signal was 0.0325 KA relative to UGCAUGU.
B31 was tested, and the binding signal was 0.0399 KA relative to UGCAUGU.
For B32, the binding signal was 0.00575 KA relative to UGCAUGU.
